Source: PubChem BioAssay AID1159580 (chemical genetic matrix, 2015)
The campaign covered roughly 5,500 compounds. About 2,000 (36%) were called active. Another 18% or so got no clear call; they are omitted. Rule as the data show it: active = normalized growth mostly below about 0.91 (no sharp cut-off); inconclusive = no clear call, values can overlap the other calls; inactive = mostly above about 0.92. The list shows a part of the results.

Test: chemical genetic growth profiling, strain panel (AID 1159580);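 also: tested at 20 µM; growth read once vehicle control cultures reached saturation at 30 °C; 1 = growth at the plate median or of vehicle wells; lower values mean less growth of the strain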
Settings: S. cerevisiae deletion strains, growth OD

Measured: normalized growth

CC(C)CCCC(C)N (configuration not stated)
inactive: locus YAL021C, strain ccr4, hits give low values 1.03 | locus YAL026C, strain drs2, hits give low values 1.02 | locus YAL030W, strain snc1, hits give low values 1.02 | locus YBL061C, strain skt5, hits give low values 1.02 | locus YBR009C, strain hhf1, hits give low values 1.02 | locus YBR023C, strain chs3, hits give low values 1.03 | locus YBR171W, strain sec66, hits give low values 1.05 | locus YBR231C, strain swc5, hits give low values 1.02 | locus YBR279W, strain paf1, hits give low values 1.02 | locus YCL011C, strain gbp2, hits give low values 1.04 | locus YCL016C, strain dcc1, hits give low values 1.02 | locus YCL061C, strain MRC1, hits give low values 1.01 | locus YCL069W, strain vba3, hits give low values 1.03 | locus YCR088W, strain abp1, hits give low values 1.03 | locus YDL005C, strain med2, hits give low values 1.04 | locus YDL040C, strain nat1, hits give low values 1.02 | locus YDR001C, strain nth1, hits give low values 1.02 | locus YDR069C, strain doa4, hits give low values 1.04 | locus YDR137W, strain rgp1, hits give low values 0.99 | locus YDR159W, strain sac3, hits give low values 0.97 | locus YDR195W, strain ref2 1.03 | locus YDR297W, strain sur2, hits give low values 1.02 | locus YDR334W, strain swr1, hits give low values 1.03 | locus YDR335W, strain msn5, hits give low values 1.04 | locus YDR392W, strain spt3, hits give low values 0.963 | locus YEL003W, strain gim4, hits give low values 1.02 | locus YEL037C, strain rad23, hits give low values 1.04 | locus YEL061C, strain CIN8 (second series), hits give low values 1.01 | locus YER015W, strain faa2, hits give low values 1.02 | locus YER016W, strain bim1, hits give low values 1.05 | locus YER111C, strain swi4, hits give low values 1.04 | locus YER155C, strain BEM2 (second series), hits give low values 1.03 | locus YFR010W, strain ubp6, hits give low values 1.01 | locus YGL167C, strain pmr1, hits give low values 1.03 | locus YGL173C, strain kem1, hits give low values 1.01 | locus YGL227W, strain vid30, hits give low values 1.04 | locus YGL240W, strain doc1, hits give low values 0.983 | locus YGL253W, strain hxk2, hits give low values 1.04 | locus YHR013C, strain ard1, hits give low values 1.03 | locus YHR027C, strain rpn1, hits give low values 1.02 | locus YHR142W, strain chs7, hits give low values 1.05 | locus YJL092W, strain hpr5, hits give low values 1.02 | locus YJL095W, strain BCK1 (second series), hits give low values 1.03 | locus YJL115W, strain asf1, hits give low values 1.03 | locus YJL129C, strain trk1, hits give low values 1.04 | locus YJL154C, strain vps35, hits give low values 1.03 | locus YJL164C, strain tpk1, hits give low values 1.03 | locus YJL166W, strain qcr8, hits give low values 1.02 | locus YJL187C, strain SWE1, hits give low values 1.02 | locus YKL160W, strain elf1, hits give low values 1.03 | locus YKR026C, strain gcn3, hits give low values 1.02 | locus YKR091W, strain srl3, hits give low values 1.01 | locus YLL001W, strain dnm1, hits give low values 1 | locus YLL026W, hits give low values 1.01 | locus YLL041C, strain sdh2, hits give low values 1.03 | locus YLR027C, strain aat2, hits give low values 1.03 | locus YLR221C, strain rsa3, hits give low values 1.01 | locus YLR258W, strain gsy2, hits give low values 1.01 | locus YLR262C, strain YPT6 (second series), hits give low values 0.999 | locus YLR320W, strain mms22, hits give low values 0.977 | locus YLR342W, strain FKS1, hits give low values 1.03 | locus YLR357W, strain rsc2, hits give low values 1.06 | locus YLR370C, strain arc18, hits give low values 1.03 | locus YLR384C, strain iki3, hits give low values 1.03 | locus YML120C, strain ndi1, hits give low values 1.02 | locus YMR058W, strain fet3, hits give low values 1.01 | locus YMR125W, strain sto1, hits give low values 1.04 | locus YMR129W, hits give low values 1.02 | locus YMR205C, strain PFK2, hits give low values 1.01 | locus YMR231W, strain pep5, hits give low values 1.03 | locus YNL071W, strain lat1, hits give low values 1.03 | locus YNL209W, strain ssb2, hits give low values 1.03 | locus YNL248C, strain rpa49, hits give low values 1.07 | locus YNL322C, strain KRE1 (second series), hits give low values 1.04 | locus YNR049C, strain mso1, hits give low values 1.03 | locus YOR001W, strain rrp6, hits give low values 1.02 | locus YOR070C, strain gyp1, hits give low values 1.02 | locus YOR080W, strain dia2, hits give low values 1.03 | locus YOR083W, strain WHI5, hits give low values 0.968 | locus YOR106W, strain vam3, hits give low values 1.04 | locus YOR265W, strain rbl2, hits give low values 1.02 | locus YOR270C, strain vph1, hits give low values 1.14 | locus YOR290C, strain snf2, hits give low values 1.03 | locus YPL051W, strain arl3, hits give low values 1.02 | locus YPL078C, strain atp4, hits give low values 1.04 | locus YPL106C, strain sse1, hits give low values 1.05 | locus YPL240C, strain hsp82, hits give low values 1.03
